Reference: PubChem BioAssay
Calls of active or inactive are those of the source. Unless noted, the rule behind the calls is not given here.

Key:
[1] = test system: XIP peptide (Xip251-270) binding; experiment: XIP fragment 251-270 binding compounds – biochemical, small-molecule microarray, fluorescence 635/667 nm, 0.1 µg/mL protein, primary screen (AID 1182); details: fluorescent protein binding, 635 nm, higher = more signal, called active from +8 up or from −8 down
XIP peptide (Xip251-270) = experiment: compounds binding XIP fragment 251-270 – biochemical, small-molecule microarray, fluorescence 635/667 nm, 0.5 µg/mL protein, primary screen (AID 1183); details: fluorescence 635 nm, higher = more signal
[2] = blood-stage malaria parasite viability loss – strain 3D7, DAPI fluorescence, 100 nL, primary screen (AID 1184);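 note: parasites grown inside human red blood cells in medium with human serum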; details: P. falciparum 3D7 growth, 3 d, higher = more signal
[3] = molecular target: Homeobox protein Hox-A13 (Mus musculus) (UniProt Q62424); experiment: disruptors of Hoxa13 oligonucleotide interaction – biochemical, fluorescence polarization, labeled oligonucleotide, primary screen (AID 1185); details: Hoxa13:DNA binding, 15 min, higher = more signal, called active from +8 up or from −8 down
[4] = blockers of DNA damage checkpoint Chk1 activation – imaging, HeLa, hydroxyurea, phospho-Chk1 antibody, percent positive cells, primary screen (AID 1186); details: hydroxyurea-induced phospho-Chk1 immunofluorescence imaging, higher = more signal
[5] = blockers of DNA damage checkpoint Chk1 activation – imaging, HeLa, hydroxyurea, phospho-Chk1 nuclear intensity, primary screen (AID 1187); details: hydroxyurea-induced phospho-Chk1 immunofluorescence imaging, higher = more signal

Homeobox protein Hox-A13 (Mus musculus), sequence (Q62424 whole entry, looked up): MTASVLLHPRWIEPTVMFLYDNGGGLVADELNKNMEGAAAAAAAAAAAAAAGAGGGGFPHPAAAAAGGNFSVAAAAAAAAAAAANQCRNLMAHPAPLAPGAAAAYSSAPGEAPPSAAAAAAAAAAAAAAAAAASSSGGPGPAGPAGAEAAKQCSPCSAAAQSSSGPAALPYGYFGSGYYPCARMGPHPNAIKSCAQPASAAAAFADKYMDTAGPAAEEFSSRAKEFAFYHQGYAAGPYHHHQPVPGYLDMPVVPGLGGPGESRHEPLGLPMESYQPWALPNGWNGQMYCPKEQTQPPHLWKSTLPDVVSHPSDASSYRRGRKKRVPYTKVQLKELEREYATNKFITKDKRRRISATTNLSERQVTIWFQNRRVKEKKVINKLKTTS

Row | Compound | composite z-score [1] | composite z-score (XIP peptide (Xip251-270)) | z-score [2] | z-score [3] | z-score [4] | z-score [5]
1 | C=CCN1C(=O)[C@]2(O[C@H](CCO)[C@@H]([Si](C)(C)c3ccc(OC)cc3)[C@@H]2C)c2cc(N3C(=O)COc4ccccc43)ccc21 | 0.879 (inactive) | 0.677 | -2.85 | -3.34 (inactive) | -1.42 (inactive) | -1.34 (inactive)
2 | O=C1O[C@H](c2ccccc2)[C@H](c2ccccc2)N2[C@H]1[C@@H](C(=O)O)[C@]1(C(=O)Nc3ccc(C#CC4(O)CCCCCC4)cc31)[C@H]2c1ccc(O)cc1 | -0.203 (inactive) | 0.194 | 0.361 | -6.61 (inactive) | -0.308 (inactive) | -0.307 (inactive)
3 | Cc1c(NC(=O)/C(C#N)=C/c2ccccc2Cl)c(=O)n(-c2ccccc2)n1C | -0.0708 (inactive) | 0.808 | 0.419 | -1.68 (inactive) | -0.0018 (inactive) | 0.281 (inactive)
4 | C=C[C@@H](OC)[C@H](OC(=O)Nc1ccc(SC)cc1)c1ccc(OCCO)cc1 | -0.302 (inactive) | 0.709 | 0.0419 | -5.58 (inactive) | -0.0838 (inactive) | 0.168 (inactive)
5 | COc1ccc(C(=O)Nc2cccc(CN3C(=O)[C@@]4(O[C@@H](CC(=O)N(CCO)Cc5ccccc5)[C@H]([Si](C)(C)c5ccc(OC)cc5)[C@H]4C)c4ccccc43)c2)cc1 | 1.31 (inactive) | 0.442 | -2.54 | -0.674 (inactive) | -1.43 (inactive) | -0.643 (inactive)
6 | CCOC(=O)C1=CCN(S(=O)(=O)c2ccc(C)cc2)C1c1ccccc1 (centres undefined) | 0.866 (inactive) | 0.805 | -0.584 | -3.71 (inactive) | 0.607 (inactive) | 0.346 (inactive)
7 | COCCOC(=O)N1C(=O)[C@@]2(c3cc(C#CCNC(N)=O)ccc31)[C@H](c1ccc(O)cc1)N1[C@H](c3ccccc3)[C@H](c3ccccc3)OC(=O)[C@H]1[C@@H]2C(N)=O | -0.256 (inactive) | 0.124 | 0.228 | -0.531 (inactive) | -0.0933 (inactive) | -0.0072 (inactive)
8 | CS(=O)(=O)CCOC(=O)C1=CC(CCCO)=CC(C2CC2)N(Cc2cccc(OC(F)(F)F)c2)C=C1C(=O)OCCS(C)(=O)=O (centres undefined) | 0.892 (inactive) | -0.221 | -2.11 | -6.49 (inactive) | -0.002 (inactive) | -0.36 (inactive)
9 | C[C@]1(C(=O)O)c2ccccc2C(=O)N(Cc2ccc(OC(F)(F)F)cc2)[C@H]1c1ccc(CO)cc1 | -0.336 (inactive) | -1.05 | 0.465 | -4.09 (inactive) | -0.159 (inactive) | -0.344 (inactive)
10 | COc1ccc([Si](C)(C)[C@@H]2[C@@H](CCn3cc([C@H](O)c4ccccc4)nn3)O[C@]3(C(=O)N(c4ccccc4)c4ccccc43)[C@H]2C)cc1 | -0.17 (inactive) | 0.559 | -1.73 | -3.01 (inactive) | -0.431 (inactive) | -0.361 (inactive)
11 | CCN(CC)c1ccc(N2CC=CC34O[C@@H]5/C=C\CCC(C)OC(=O)C5[C@H]3C(=O)N(C(C)CO)[C@@H]4C2=O)cc1 (some centres undefined) | -0.187 (inactive) | 0.56 | 0.2 | -5.38 (inactive) | -0.713 (inactive) | -0.257 (inactive)
12 | COc1ccc(C#Cc2ccc3c(c2)[C@]2(C(=O)N3)[C@H](C(=O)N3CCCCCCC3)[C@H]3C(=O)O[C@H](c4ccccc4)[C@H](c4ccccc4)N3[C@@H]2c2ccc(O)cc2)cc1 | 2.34 (inactive) | 0.755 | -1.56 | 0.625 (inactive) | -0.25 (inactive) | -0.372 (inactive)
13 | Cc1ccc(F)cc1S(=O)(=O)N[C@@H]1CCN(Cc2cccc3[nH]ccc23)C1 | -0.605 (inactive) | 0.578 | -0.797 | -3.62 (inactive) | -0.561 (inactive) | -0.948 (inactive)
14 | COC(=O)C1=CC(CCCO)=CC(c2ccc(CN3CCCC3)cc2)N(Cc2cc3c(cc2Br)OCO3)C=C1C(=O)OC (centres undefined) | 2.27 (inactive) | 0.727 | -1.41 | -3.44 (inactive) | 0.119 (inactive) | 0.656 (inactive)
15 | COC(=O)[C@@]1(Cc2ccc(F)cc2)[C@H]2c3cc(C(=O)N4CCCC4)n(C)c3C[C@H]2CN1C(=O)c1ccccc1 | 0.125 (inactive) | 0.664 | -0.37 | -6.1 (inactive) | -0.0152 (inactive) | 0.504 (inactive)
16 | C=C(COC)/C(=C/C[C@@H](OC(=O)c1ccncc1)c1ccccc1OCCO)c1cc(C(=O)OC)ccc1OC | -0.115 (inactive) | -0.728 | -2.97 | -4.02 (inactive) | 0.386 (inactive) | 0.77 (inactive)
17 | COc1ccc(C(=O)Nc2cccc(CN3C(=O)[C@]4(O[C@H](CCn5cc([C@H](O)c6ccccc6)nn5)[C@@H]([Si](C)(C)c5ccc(OC)cc5)[C@@H]4C)c4ccccc43)c2)cc1 | 0.0632 (inactive) | 0.497 | -2.76 | 2 (inactive) | -0.161 (inactive) | -0.0692 (inactive)

Row | Compound | composite z-score [1] | composite z-score (XIP peptide (Xip251-270)) | z-score [2] | z-score [3] | z-score [4] | z-score [5]
18 | COCCCNC(=O)[C@@]1(c2ccc([N+](=O)[O-])cc2)CC(=O)N(CC23CC4CC(CC(C4)C2)C3)[C@@H]1c1ccc(CO)cc1I | 1.15 (inactive) | 0.383 | -1.13 | -4.38 (inactive) | 0.568 (inactive) | 0.885 (inactive)
19 | COCCOC(=O)N1C(=O)[C@@]2(c3ccccc31)[C@H](c1ccc(OCCO)cc1)N1[C@H](c3ccccc3)[C@H](c3ccccc3)OC(=O)[C@H]1[C@@H]2C(=O)N1CCCCCCC1 | 8.16 (active) | 1.04 | -2.08 | -15.8 (active) | -0.17 (inactive) | 0.128 (inactive)
20 | NC(=O)NCC#Cc1ccc2c(c1)[C@]1(C(=O)N2)[C@H](C(=O)N2CCN(c3ncccn3)CC2)[C@H]2C(=O)O[C@H](c3ccccc3)[C@H](c3ccccc3)N2[C@@H]1c1ccc(OCCO)cc1 | -0.134 (inactive) | 0.193 | -0.232 | -1.02 (inactive) | -0.216 (inactive) | -0.0071 (inactive)
21 | CN1C(=O)C2C(C1=O)C1C=C(CCCO)C2C(C2CC2)N1Cc1cc2c(cc1Br)OCO2 (centres undefined) | 1.34 (inactive) | 0.891 | -1.2 | -7.89 (inactive) | 0.498 (inactive) | 0.27 (inactive)
22 | Cc1ccc([C@H]2C(C(=O)O)=C[C@@H](C(C)(C)C)N2S(=O)(=O)c2ccc(C)cc2)cc1 | 0.629 (inactive) | 0.854 | 1.64 | -4.73 (inactive) | 0.695 (inactive) | 0.255 (inactive)
23 | O=C1[C@@]23C=C(Br)[C@H](C[C@@H]2COC3)[C@@]12CO2 | -0.0944 (inactive) | 0.0556 | 2.53 | 0.786 (inactive) | 0.854 (inactive) | 0.352 (inactive)
24 | COCCOC(=O)N1C(=O)[C@@]2(c3ccccc31)[C@H](c1ccccc1OCCO)N1[C@H](c3ccccc3)[C@H](c3ccccc3)OC(=O)[C@H]1[C@@H]2C(=O)N1CCCCCCC1 | 1.55 (inactive) | 0.846 | -2.01 | 2.31 (inactive) | 0.203 (inactive) | 0.424 (inactive)
25 | CC(C)CNC(=O)[C@@]1(c2ccc([N+](=O)[O-])cc2)CC(=O)N(C2CCCCC2)[C@@H]1c1ccc(CO)cc1 | 0.32 (inactive) | 0.104 | -0.672 | -2.24 (inactive) | 0.0803 (inactive) | 0.515 (inactive)
26 | CC(=O)NCCCC[C@@H]1NC(=O)[C@@H]2C[C@H](C(=O)NCCCCCCN)[C@H](c3cccc(OCCO)c3)N2C1=O | 1.15 (inactive) | 0.635 | 1.42 | -3.35 (inactive) | 0.391 (inactive) | 0.388 (inactive)
27 | CCCCNC(=O)c1ccc(C#C[Si](C(C)C)(C(C)C)C(C)C)c(OC(C)=O)c1 | -0.211 (inactive) | 0.413 | -2.74 | -2.16 (inactive) | 0.0917 (inactive) | 0.331 (inactive)
28 | Cc1nc2cc(Br)ccc2c(=O)n1Cc1cccc(O)c1 | 0.651 (inactive) | 0.529 | -0.563 | 0.464 (inactive) | 0.18 (inactive) | 0.257 (inactive)
29 | NC(=O)[C@@H]1[C@H]2C(=O)O[C@H](c3ccccc3)[C@H](c3ccccc3)N2[C@H](c2ccc(OCCO)cc2)[C@@]12C(=O)Nc1ccc(C#CCCO)cc12 | 0.198 (inactive) | 0.808 | 0.195 | -4.88 (inactive) | -0.504 (inactive) | -0.804 (inactive)
30 | C=C(CCCC)/C(=C/C[C@H](OC(C)=O)c1ccc(OCCO)cc1)c1cc(C(=O)OC)ccc1OC | -0.124 (inactive) | 0.71 | -2.82 | -3.64 (inactive) | -1.09 (inactive) | -1.97 (inactive)
31 | O=C(NCC(O)CO)[C@@]1(CCS(=O)(=O)c2ccccc2)COC(c2ccc(OCCCO)cc2)=N1 (some centres undefined) | -0.119 (inactive) | 0.696 | -0.475 | -5.1 (inactive) | -0.275 (inactive) | -0.556 (inactive)
32 | COc1ccc(C#Cc2ccc3c(c2)[C@]2(C(=O)N3)[C@H](c3ccc(OCCO)cc3)N3[C@H](c4ccccc4)[C@H](c4ccccc4)OC(=O)[C@H]3[C@@H]2C(=O)N2CCc3cc(OC)c(OC)cc3C2)cc1 | 0.119 (inactive) | 0.659 | -1.92 | 2.11 (inactive) | -0.0018 (inactive) | 0.0006 (inactive)
33 | COCC(=C=CC[C@H](O)c1cccc(OCCO)c1)C[C@H](O)COCc1ccccc1 | 0.196 (inactive) | -0.524 | -1.88 | -3.95 (inactive) | -0.0978 (inactive) | 0.443 (inactive)
34 | C=C(COC)/C(=C/C[C@H](OC(C)=O)c1cccc(OCCO)c1)c1cnc2ccccc2c1 | 1.46 (inactive) | 0.75 | -2.62 | -5.87 (inactive) | -0.104 (inactive) | 0.276 (inactive)
